# Publication PMC11062922 (Nature Chemical Biology, 2023)
# Read-outs that look alike come from different tables or passages of the source.
# Columns and labels:
# Design in all cases: species or system human, MV4-11 + K-562 + COLO205 + SK-N-BE2 + OVCAR-8
# ADRBK1 = conditions: read-out: apparent Kd; compound concentrations:100 nM and 1000 nM (sheet 'Samples'); n = 1
# CDK6 = conditions: read-out: apparent Kd; compound concentrations:100 nM and 1000 nM (sheet 'Samples'); n = 1
# AKT1 = conditions: read-out: apparent Kd; compound concentrations:100 nM and 1000 nM (sheet 'Samples'); n = 1
# AKT2 = conditions: read-out: apparent Kd; compound concentrations:100 nM and 1000 nM (sheet 'Samples'); n = 1
# CSNK1A1 = conditions: read-out: apparent Kd; compound concentrations:100 nM and 1000 nM (sheet 'Samples'); n = 1
# MAP2K2 = conditions: read-out: apparent Kd; compound concentrations:100 nM and 1000 nM (sheet 'Samples'); n = 1
# MAP3K4 = conditions: read-out: apparent Kd; compound concentrations:100 nM and 1000 nM (sheet 'Samples'); n = 1
# MAPK14 = conditions: read-out: apparent Kd, n = 1
# NCL = conditions: read-out: apparent Kd; compound concentrations:100 nM and 1000 nM (sheet 'Samples'); n = 1
# OPA1 = conditions: read-out: apparent Kd; compound concentrations:100 nM and 1000 nM (sheet 'Samples'); n = 1
# PIM2 = conditions: read-out: apparent Kd; compound concentrations:100 nM and 1000 nM (sheet 'Samples'); n = 1
# PIP4K2C = conditions: read-out: apparent Kd; compound concentrations:100 nM and 1000 nM (sheet 'Samples'); n = 1
# PRKAG2 = conditions: read-out: apparent Kd; compound concentrations:100 nM and 1000 nM (sheet 'Samples'); n = 1
# PYGL = conditions: read-out: apparent Kd; compound concentrations:100 nM and 1000 nM (sheet 'Samples'); n = 1
# STK16 = conditions: read-out: apparent Kd; compound concentrations:100 nM and 1000 nM (sheet 'Samples'); n = 1
# STK26 = conditions: read-out: apparent Kd; compound concentrations:100 nM and 1000 nM (sheet 'Samples'); n = 1
# MAP2K3 = conditions: read-out: apparent Kd; compound concentrations:100 nM and 1000 nM (sheet 'Samples'); n = 1
# MAPK10 = conditions: read-out: apparent Kd; compound concentrations:100 nM and 1000 nM (sheet 'Samples'); n = 1
# MAPK11 = conditions: read-out: apparent Kd; compound concentrations:100 nM and 1000 nM (sheet 'Samples'); n = 1
# MAPK9 = conditions: read-out: apparent Kd; compound concentrations:100 nM and 1000 nM (sheet 'Samples'); n = 1
# MAPKAPK2 = conditions: read-out: apparent Kd; compound concentrations:100 nM and 1000 nM (sheet 'Samples'); n = 1
# ADK = conditions: read-out: apparent Kd, n = 1
# CAMK4 = conditions: read-out: apparent Kd; compound concentrations:100 nM and 1000 nM (sheet 'Samples'); n = 1
# FLT3 = conditions: read-out: apparent Kd; compound concentrations:100 nM and 1000 nM (sheet 'Samples'); n = 1
# MAP2K1 = conditions: read-out: apparent Kd; compound concentrations:100 nM and 1000 nM (sheet 'Samples'); n = 1
# NNT = conditions: read-out: apparent Kd; compound concentrations:100 nM and 1000 nM (sheet 'Samples'); n = 1
# NQO1 = conditions: read-out: apparent Kd; compound concentrations:100 nM and 1000 nM (sheet 'Samples'); n = 1
# CDK4 = conditions: read-out: apparent Kd; compound concentrations:100 nM and 1000 nM (sheet 'Samples'); n = 1
# NQO2 = conditions: read-out: apparent Kd; compound concentrations:100 nM and 1000 nM (sheet 'Samples'); n = 1
# PRKCZ = conditions: read-out: apparent Kd; compound concentrations:100 nM and 1000 nM (sheet 'Samples'); n = 1
# TP53RK = conditions: read-out: apparent Kd; compound concentrations:100 nM and 1000 nM (sheet 'Samples'); n = 1
# [1] = compound concentrations:100 nM and 1000 nM (sheet 'Samples')
structure (smiles),measurement,setting,value
Nc1n[nH]c2nnc(-c3ccccc3)cc12 [SB-517389],potency estimated from few doses,ADRBK1,1.38 µM
same,potency estimated from few doses,CDK6,1.87 µM
Cc1ccc(NC(=O)CC2CC2)cc1-c1ccc(C(=O)NCC2CC2)cc1 [GW796920X],potency estimated from few doses,ADRBK1,1.86 µM
same,potency estimated from few doses,AKT1,1.77 µM
same,potency estimated from few doses,AKT2,1.68 µM
same,potency estimated from few doses,CSNK1A1,2.22 µM
same,potency estimated from few doses,MAP2K2,2.22 µM
same,potency estimated from few doses,MAP3K4,1.8 µM
same,potency estimated from few doses,"MAPK14; compound concentrations: 100 nM and 1000 nM (sheet 'Samples'), CATDS: 0.122142095126863",0.629 µM
same,potency estimated from few doses,NCL,2.3 µM
same,potency estimated from few doses,OPA1,1.7 µM
same,potency estimated from few doses,PIM2,1.74 µM
same,potency estimated from few doses,PIP4K2C,1.65 µM
same,potency estimated from few doses,PRKAG2,1.31 µM
same,potency estimated from few doses,PYGL,2.13 µM
same,potency estimated from few doses,STK16,2.17 µM
same,potency estimated from few doses,STK26,1.45 µM
C[C@@H](Cn1ncnn1)Nc1ncc2cc(Oc3ccc(F)cc3F)c(=O)n(C)c2n1 [RO5067310-000],potency estimated from few doses,ADRBK1,2.27 µM
same,potency estimated from few doses,AKT1,1.75 µM
same,potency estimated from few doses,MAP2K3,1.77 µM
same,potency estimated from few doses,MAPK10,0.424 µM
same,potency estimated from few doses,MAPK11,0.0309 µM
same,potency estimated from few doses,MAPK9,0.265 µM
same,potency estimated from few doses,MAPKAPK2,0.00325 µM
CC(=O)N[C@@H](Cc1ccc(OP(=O)(O)O)cc1)C(=O)N[C@H]1CCC(=O)N2CCC[C@@H](C(=O)NCc3ccc(O)cc3)N2C1=O [RO0324381-000],potency estimated from few doses,ADK; [1],1.27 µM
O=C(Nc1n[nH]c2nc(-c3ccco3)c(Br)cc12)C1CC1 [SB-739452],potency estimated from few doses,"ADK; compound concentrations: 100 nM and 1000 nM (sheet 'Samples'), CATDS: 1",1.72 µM
NS(=O)(=O)c1ccc(N/N=C2\C(=O)Nc3ccc(Cl)cc32)cc1 [GW280670X],potency estimated from few doses,ADRBK1,1.88 µM
same,potency estimated from few doses,CAMK4,1.33 µM
same,potency estimated from few doses,CDK6,2.28 µM
same,potency estimated from few doses,FLT3,1.09 µM
same,potency estimated from few doses,MAP2K1,2 µM
same,potency estimated from few doses,NNT,1.29 µM
same,potency estimated from few doses,NQO1,1.85 µM
Cc1ccccc1-c1cc(-c2c[nH]nc2-c2ccccn2)ccn1 [GW680061X],potency estimated from few doses,ADRBK1,2.14 µM
same,potency estimated from few doses,CDK4,1.89 µM
same,potency estimated from few doses,CDK6,1.96 µM
same,potency estimated from few doses,MAP2K2,2.25 µM
same,potency estimated from few doses,MAPK14; [1],0.993 µM
same,potency estimated from few doses,MAPKAPK2,0.47 µM
same,potency estimated from few doses,NQO2,1.21 µM
same,potency estimated from few doses,PRKCZ,2.26 µM
same,potency estimated from few doses,TP53RK,2.16 µM
